Source: PubChem (National Center for Advancing Translational Sciences (NCATS))
DT40 TDP1 no CPT – qHTS for Inhibitors of human tyrosyl-DNA phosphodiesterase 1 (TDP1): qHTS in cells in absence of CPT. DT40 Tdp1-/- hTDP1 cells, no CPT, ATP luminescence, 48 h. Potency, µM (titrated, usually from 46.2 µM), without a hit: at the top dose activity change, negative = growth inhibition, usual class: inhibitors. actives 15% (n = 420,000); further: potency means the concentration at half of the fitted maximal effect; on the % scale 0 is the no-effect control and ±100 the full control effect; nearly all actives have a fitted effect of over 55% in size
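Luminescent ATP content (CellTiter-Glo) served as the growth readout. Knockout chicken DT40 cells expressing human TDP1 were exposed to compounds without camptothecin for a minimum 48 hr at 37 °C.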
ClpP mod – qHTS Assay for Activators of ClpP; purified B. subtilis ClpP, FRET peptide cleavage, 20 min; actives 1.9% (n = 340,000); Potency, µM (titrated, usually from 57.5 µM), inactives show top-dose activity change, negative = active; ATP-dependent Clp protease proteolytic subunit (Bacillus subtilis (strain 168)), P80244; active means well fitted falling curve with a large enough effect; inconclusive means small, poorly fitted or top-dose-only effect; inactive means no such curve, though single readings can be large or run the other way; further: potency means the concentration at half of the fitted maximal effect; the source files actives as falling curves though it sought activators and does not explain the sign; nearly all actives have a fitted effect of over 65% in size
Target sequence (P80244 whole entry, looked up): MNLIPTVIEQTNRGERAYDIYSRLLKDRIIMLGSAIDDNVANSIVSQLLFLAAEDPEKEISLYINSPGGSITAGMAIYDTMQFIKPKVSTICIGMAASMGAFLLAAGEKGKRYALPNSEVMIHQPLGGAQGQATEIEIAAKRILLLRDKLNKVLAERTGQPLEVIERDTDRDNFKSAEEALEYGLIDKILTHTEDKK
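Purified B. subtilis ClpP, 10 microg/mL final in Tris/HCl pH8 with KCl, BSA, glycerol and Tween-20, cleaved an Abz/nitrotyrosine-quenched decapeptide. Fluorescence (ex 320, em 430) was read at 0 and 20 min at room temperature. Delta was normalized to 5.8 microM ADEP and DMSO/no-enzyme controls.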
DRD3 antagonist – antagonists of human D3 dopamine receptor; actives 2.5% (n = 360,000); max response, negative = inhibition, %; P35462; D3R cells, DiscoveRx beta-arrestin luminescence, antagonist mode; active compounds read low; in the data active means max response below about -50%; inconclusive means no clear call, values can overlap the other calls; further: on the % scale 0 is the no-effect control and ±100 the full control effect
Target sequence (P35462 whole entry, looked up): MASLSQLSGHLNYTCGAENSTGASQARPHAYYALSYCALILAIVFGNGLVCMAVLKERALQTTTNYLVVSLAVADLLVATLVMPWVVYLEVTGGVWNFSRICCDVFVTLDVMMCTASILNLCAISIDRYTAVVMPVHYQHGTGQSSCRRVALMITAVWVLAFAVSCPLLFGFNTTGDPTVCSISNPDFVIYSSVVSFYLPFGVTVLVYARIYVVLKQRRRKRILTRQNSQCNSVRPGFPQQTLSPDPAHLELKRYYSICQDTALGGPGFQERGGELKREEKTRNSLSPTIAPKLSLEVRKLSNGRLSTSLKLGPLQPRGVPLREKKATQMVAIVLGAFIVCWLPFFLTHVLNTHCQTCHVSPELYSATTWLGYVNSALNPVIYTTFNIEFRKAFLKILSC
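Cells plated overnight at 1500 cells/well, then exposed to library compounds with dopamine controls for 90 minutes at 37 degrees C. DiscoveRx reagent added for 30–60 minutes at room temperature; luminescence read, quantitative HTS format.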
IL1B secr inh – inhibitors of inflammasome signaling (IL-1 beta secretion) | THP-1 LPS/ATP IL-1B secretion, AlphaLISA, 16 h; active compounds read low | activity change, % at 57.5 µM | actives 4.7% (n = 360,000) | AID 743279; in the data active means activity change below about -50%; inconclusive means mostly about -30% to -49%; further: on the % scale 0 is the no-effect control and ±100 the full control effect
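THP-1 cells pretreated 1 hr with compounds (up to 57.5 uM final), then stimulated with LPS (250 ng/mL final) plus ATP (1.25 mM final); secreted IL-1B measured by AlphaLISA after 16 hr, decreased signal indicating inhibition.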
D3 ag – agonists of human D3 dopamine receptor; D3R DiscoveRx beta-arrestin cells, luminescence, 90 min; actives 0.58% (n = 410,000); P35462; max activation, %; AID 652048; in the data active means max activation above about 30%; further: 0% is about no effect
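Agonist-mode cell screen: cells plated at 1500/well and incubated overnight at 37 °C, then exposed to library compounds for 90 min at 37 °C. Detection reagent was added for 30–60 min at room temperature, and luminescence was read.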
DT40 TDP1 CPT – DT40-hTDP1 cell growth loss with CPT; chicken DT40 Tdp1-/-;hTDP1 cells + 20 nM CPT, ATP luminescence, 48 h; Potency, µM (top dose mostly 46.2 µM), for inactives: top-dose activity change, negative = growth inhibition, most hits filed as inhibitors; actives 12% (n = 420,000); AID 686979; further: potency means the concentration at half of the fitted maximal effect; on the % scale 0 is the no-effect control and ±100 the full control effect; nearly all actives have a fitted effect of over 55% in size
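Chicken DT40 Tdp1-/- cells stably complemented with human TDP1 were seeded at 400 cells/well in medium containing 20 nM camptothecin, exposed to pin-transferred compounds, and grown at 37 °C for at least 48 hr. Viability was read as ATP luminescence.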
* marks the source's active call; other numbers are inactive results; ? = inconclusive; · = no result shown; [ ] = remark or other dose. Compounds with a hit are over-represented: about 21% of the library has one in this group of screens. Unless noted, the call rests on the fitted dose curve; in most records, active means well fitted inhibition curve with a large enough effect; inconclusive means small, poorly fitted or top-dose-only effect; inactive means flat fitted curve, though single readings scatter.

SMILES	DT40 TDP1 no CPT	ClpP mod	DRD3 antagonist	IL1B secr inh	D3 ag	DT40 TDP1 CPT
Cc1ccccc1NC(=O)CSc1ccncc1	-3%	·	-7	-5	6	-1%
CCn1c(C)nc2cc(C(=O)NN=C(C)c3ccc(C#N)cc3)ccc21	-19%	·	4	-4	-3	5%
CCOc1ccc(CNC(=O)C2CCCN(c3nc4c(C)cc(C)cc4s3)C2)cc1 (centres undefined)	?	0%	·	·	-5	18µM*
O=C(NCc1ccc2c(c1)CCN2C(=O)c1ccccc1)c1cc2ccccc2[nH]1	?	1%	·	·	1	?
O=C(O)C(Cc1ccccc1)N1C(=O)C2C3CCC(C3)C2C1=O (centres undefined)	-6%	-3%	11	0	-7	-16%
CCCc1ncc(CN2CCC(C(=O)Nc3cccc(-c4cscn4)c3)CC2)cn1	29µM*	-2%	3	-8	-3	?
COc1ccc(OC)c(NC(=O)COCc2cc(-c3ccco3)on2)c1	?	-1%	·	·	-11	?
CN(/N=C/c1cc(Br)cc(Br)c1O)c1cccc(C(F)(F)F)n1	16µM*	1%	?	-10	-9	7.3µM*
NC(=O)c1cccc(-c2ccnc3c2CC(C(=O)NCc2ccco2)O3)c1 (centres undefined)	2.9µM*	-3%	?	58	-2	3.7µM*
O=c1[nH]c(=O)n(-c2ccccc2)c2c1C(C(F)(F)F)(C(F)(F)F)N=C(CCC1CCCCC1)N2	18µM*	-4%	4	21	-6	?
CCOC(=O)c1cc2c(=O)n3ccccc3nc2n(CC2CCCO2)c1=NC(=O)c1cc(C)cc(C)c1 (centres undefined)	0.037µM*	5%	·	·	10	0.16µM*
Fc1c(F)c(F)c(N/N=C/c2c[nH]c3ccccc23)c(F)c1F	?	2%	0	-87*	-3	?
CCCCc1nc(NCCO)c(C#N)c2c1CCCC2	-27%	4%	2	-17	4	-12%
CCOc1ccc(S(=O)(=O)N(CC(=O)Nc2ccc(OC)cc2OC)c2ccccc2)cc1	?	1%	·	·	-10	?
N#CC1=C(N)C(C#N)(C#N)[C@H](c2ccoc2)[C@H]2CN(Cc3ccccc3)CC=C12	5.8µM*	-4%	?	25	-4	5.8µM*
CC(C)(C)Nc1nc(-c2ccc3c(c2)CCN3C(=O)C2CC2)cs1	?	·	4	-7	-4	?
CN1CCCC1CCNc1ccc2sc3ccccc3c(=O)c2c1 (centres undefined)	?	-10%	3	-66*	-27	?
CC(Sc1ccccc1)C(=O)N1CCN(S(=O)(=O)c2ccccc2C(F)(F)F)CC1 (centres undefined)	-24%	1%	-11	2	-2	-12%
COc1ccc2nc(SCC(=O)NCc3ccc(S(N)(=O)=O)cc3)[nH]c2c1	-27%	·	7	0	-13	-20%
OC(CN1CCN(c2ncc(C(F)(F)F)cc2Cl)CC1)c1ccccc1 (centres undefined)	?	1%	-7	4	-1	?
O=C(Nc1ccc(CN2CCCCC2)cc1)c1ccc2c(c1)OCO2	-4%	0%	-29	-2	-3	-6%
CC(C)c1ccc(NC(=O)CN2C(=O)C3(SCC(=O)N3c3ccc(F)cc3)c3ccccc32)cc1 (centres undefined)	?	1%	·	·	-1	?
Cc1ccccc1NC(=O)N1CCC(CN2CCCC2)CC1	1%	-1%	·	·	6	10%
C[n+]1cn(CC(O)COCc2ccccc2)c2ccccc21 (centres undefined)	?	-1%	5	-3	-2	?
CCN(Cc1ccncc1)C(=O)c1cc(COc2ccc(C)c(C)c2)on1	?	2%	16	-53*	6	-27%
SMILES	DT40 TDP1 no CPT	ClpP mod	DRD3 antagonist	IL1B secr inh	D3 ag	DT40 TDP1 CPT
O=C(O)Cn1c(SCCOc2ccc(Cl)cc2)nc2ccccc21	-10%	-1%	-24	-15	-12	3%
NC(=O)CC(NC(=O)c1ccc(Br)cc1)c1ccc(NC2CCCCCC2)c([N+](=O)[O-])c1 (centres undefined)	16µM*	1%	-14	12	-19	16µM*
CCN(CC)Cc1c(O)ccc2c(=O)c(Oc3ccccc3OC)c(C)oc12	0%	4%	1	6	1	-25%
Cc1cc2c(cc1S(=O)(=O)NCCc1ccc(Cl)cc1)OCC(=O)N2	-14%	1%	-8	15	-6	-10%
CC(=O)c1c(C)n([O-])c2cc(C)ccc2[n+]1=O	-15%	-8%	-51*	22	-3	-24%
Cc1c(Cl)cccc1NC(=O)CCS(=O)(=O)c1ccc2c(c1)CC(C)N2C(=O)C1CC1 (centres undefined)	4.1µM*	-3%	·	·	1	5.2µM*
Cc1cc(C)cc(C(=O)NCCn2cc(C(=O)N3CCSCC3)nn2)c1	-10%	·	·	·	·	11%[9.04 µM]
COc1ccc(CCNC(=O)CCCCCN2C(=O)[C@@H]3Cc4ccccc4CN3C2=O)cc1OC	?	-1%	-6	24	1	21µM*
CC(=O)c1ccc(-c2nnc(CCC(=O)N3CCCC(C(=O)CC(C)C)C3)o2)s1 (centres undefined)	?	2%	2	3	18	13µM*
Cc1ccc(NC(=O)c2ccc(S(=O)(=O)N3CCCC3)cc2)nc1	-10%	·	-6	16	3	5%
COc1cc2ccccc2cc1C(=O)Nc1ccccc1N1CCN(S(C)(=O)=O)CC1	21µM*	?	24	-15	3	21µM*
CCCS/C(N)=N/N=C/c1ccccc1O	18µM*	-2%	6	?	-2	?
CCOC(=O)N1CCC2(CC1)OC(=O)C(C)=C2C(=O)NCc1ccccc1OC	?	0%	·	·	4	-33%
O=C(Cc1ccc([N+](=O)[O-])cc1)c1ccc(O)cc1O	-25%	-1%	-2	-13	6	-18%
COc1ccc(OC)c(NC(=O)c2oc3c(c2C)-c2nn(Cc4ccc(Cl)cc4)cc2CC3)c1	?	192%	·	·	18	?
